Test results taken from PubChem BioAssay (NCI).
The panel holds about 79,000 compounds, 15% with a hit somewhere; the sample as a whole holds those more often. Active and inactive are the calls of the source. Cut-off read from the data, not from the text of the source: active = growth inhibition above about 70%; inactive = the rest.

Legend:
[1] = NCI Yeast Anticancer Drug Screen. Data for the rad52 strain (AID 147);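 note: 0% = growth of vehicle-treated control cultures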; conditions: S. cerevisiae rad52 mutant growth inhibition, active compounds read high
In short: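 Growth of repair-deficient yeast cells was compared between compound-treated and vehicle-treated cultures to give percent inhibition.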

[2] = NCI Yeast Anticancer Drug Screen. Data for the wt1 strain (AID 149);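 note: 0% = growth of vehicle-treated wt1 cultures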; conditions: S. cerevisiae wt1 strain (SPY 50644) growth inhibition, active compounds read high
In short: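 Compounds are added to wt1 yeast cultures. Growth is then measured. Inhibition is expressed relative to vehicle-treated controls.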

[3] = NCI Yeast Anticancer Drug Screen. Data for the rad50EPP+ strain (AID 151);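 note: 0% = growth of vehicle-treated control cultures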; conditions: S. cerevisiae rad50 mutant strain, active compounds read high
In short: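 Measured: growth inhibition of rad50EPP+ yeast. Reference: vehicle-treated controls. Screen uses strains with defined genetic alterations in DNA damage repair or cell cycle control.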

[4] = NCI Yeast Anticancer Drug Screen. Data for the mgt1 strain (AID 153); conditions: S. cerevisiae mgt1 mutant growth inhibition, active compounds read high
In short: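 Compounds were applied to mgt1 mutant yeast, and growth was then compared against vehicle-treated control cultures to give percent inhibition.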

[5] = NCI Yeast Anticancer Drug Screen. Data for the rad50 strain (AID 155);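 note: 0% = growth of vehicle-only cultures of the same strain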; conditions: S. cerevisiae rad50 strain growth inhibition, active compounds read high
In short: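 Inhibition values express reduced yeast growth in compound-treated cultures relative to vehicle-treated controls.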

[6] = NCI Yeast Anticancer Drug Screen. Data for the mec2-1 strain (AID 157); conditions: S. cerevisiae mec2-1 strain, active compounds read high
In short: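 Compounds were applied to mec2-1 yeast cells. Their growth was then compared with that of vehicle-treated cultures to give growth inhibition.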

[7] = NCI Yeast Anticancer Drug Screen. Data for the rad14 strain (AID 159);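 note: 0% = growth of vehicle-treated control cultures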; conditions: S. cerevisiae rad14 strain growth inhibition, active compounds read high
In short: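 A mutant yeast strain defective in DNA damage repair is treated with compound; inhibition of its growth is scored against untreated, vehicle-exposed cultures.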

[8] = NCI Yeast Anticancer Drug Screen. Data for the sgs1 mgt1 strain (AID 161);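 note: 0% = growth of cultures given vehicle only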; conditions: S. cerevisiae sgs1 mgt1 strain, active compounds read high
In short: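 This yeast growth screen uses a strain with defined DNA-repair lesions; compound-treated growth is compared with vehicle-treated growth.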

[9] = NCI Yeast Anticancer Drug Screen. Data for the CLN2oe strain (AID 163);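 note: 0% = growth of vehicle-only control cultures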; conditions: S. cerevisiae CLN2oe strain, active compounds read high
In short: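 Cells of an engineered yeast line with disturbed cell-cycle regulation are treated with compound. Inhibition of growth is then calculated relative to the vehicle-treated reference.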

[10] = NCI Yeast Anticancer Drug Screen. Data for the cln2 rad14 strain (AID 165);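 note: 0% = growth equal to vehicle treated cultures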; conditions: S. cerevisiae cln2 rad14 strain, active compounds read high
In short: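 Strain: cln2 rad14 yeast, altered in cell cycle control and DNA damage repair. Read-out: growth inhibition vs vehicle.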

[11] = NCI Yeast Anticancer Drug Screen. Data for the wt2 strain (AID 169);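 note: 0% = growth of vehicle-treated yeast cultures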; conditions: S. cerevisiae wt2 strain growth inhibition, active compounds read high
In short: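 Growth of compound-treated yeast is measured and expressed as inhibition relative to vehicle-only controls.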

[12] = NCI Yeast Anticancer Drug Screen. Data for the mlh1 strain (AID 171);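 note: 0% = growth of vehicle-treated control cultures of the same strain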; conditions: S. cerevisiae mlh1 strain growth inhibition, active compounds read high
In short: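 Test agents were incubated with yeast bearing a defined DNA damage repair or cell cycle control alteration; values are growth inhibition normalised to vehicle-treated cultures.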

[13] = NCI Yeast Anticancer Drug Screen. Data for the sgs1 strain (AID 173);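 note: 0% = growth of vehicle-only control cultures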; conditions: S. cerevisiae sgs1 mutant, active compounds read high
In short: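 Strain with an altered DNA repair or cell cycle pathway exposed to compound. Growth then measured. Value = inhibition versus vehicle control.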

[14] = NCI Yeast Anticancer Drug Screen. Data for the mlh1 rad18 strain (AID 175); conditions: S. cerevisiae mlh1 rad18 strain growth inhibition, active compounds read high
In short: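 A repair-deficient yeast strain is exposed to test compound, and growth is scored relative to vehicle-treated controls.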

[15] = NCI Yeast Anticancer Drug Screen. Data for the rad18 strain (AID 177); conditions: S. cerevisiae rad18 mutant growth inhibition, active compounds read high
In short: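 DNA-repair-defective yeast; compound treatment; growth inhibition scored against vehicle.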

[16] = NCI Yeast Anticancer Drug Screen. Data for the bub3 strain (AID 167); conditions: S. cerevisiae bub3 mutant strain, active compounds read high
In short: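 Steps: expose the mutant yeast strain to compound; grow alongside vehicle-treated cultures; measure growth; express inhibition against the vehicle cultures.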

[17] = at 5.0 µM (retest, dose inferred, filed as 0.5)
[18] = at 50.0 µM (retest, dose inferred, filed as 5.0)

Measured: growth inhibition

CCCCc1cc(O)ccc1O
active: [3]; at 33.0 µM 77% | [3]; at 100.0 µM 88% | [5]; [18] 87%
inactive: [1]; at 1.2 µM 2% | [1]; at 3.7 µM 13% | [1]; at 11.0 µM 24% | [1]; at 33.0 µM 27% | [1]; at 100.0 µM 29% | [2]; at 1.2 µM -2% | [2]; at 3.7 µM -2% | [2]; at 11.0 µM 0% | [2]; at 33.0 µM 3% | [2]; at 100.0 µM 1% | [3]; at 1.2 µM 13% | [3]; at 3.7 µM 34% | [3]; at 11.0 µM 57% | [4]; at 1.2 µM -4% | [4]; at 3.7 µM -1% | [4]; at 11.0 µM 1% | [4]; at 33.0 µM 0% | [4]; at 100.0 µM 10% | [5]; at 1.2 µM 6% | [5]; at 3.7 µM 12% | [5]; [17] -81% | [5]; at 11.0 µM 32% | [5]; at 33.0 µM 54% | [5]; at 50.0 µM 20.7% | [5]; at 100.0 µM 62% | [6]; at 1.2 µM 4% | [6]; at 3.7 µM 2% | [6]; [17] -37% | [6]; at 11.0 µM 1% | [6]; at 33.0 µM 17% | [6]; [18] -13% | [6]; at 50.0 µM 11.2% | [6]; at 100.0 µM 28% | [7]; at 1.2 µM 2% | [7]; at 3.7 µM 3% | [7]; at 11.0 µM 18% | [7]; at 33.0 µM 31% | [7]; at 100.0 µM 35% | [8]; [17] -48% | [8]; [18] 6% | [8]; at 50.0 µM 43.7% | [9]; at 1.2 µM -3% | [9]; at 3.7 µM 1% | [9]; at 11.0 µM 3% | [9]; at 33.0 µM 11% | [9]; at 100.0 µM 21% | [10]; [17] -54% | [10]; [18] -31% | [10]; at 50.0 µM 19.5% | [11]; at 1.2 µM 0% | [11]; at 3.7 µM -1% | [11]; at 11.0 µM 1% | [11]; at 33.0 µM 3% | [11]; at 100.0 µM 6% | [12]; at 1.2 µM 6% | [12]; at 3.7 µM -1% | [12]; at 11.0 µM 4% | [12]; at 33.0 µM 9% | [12]; at 100.0 µM 4% | [13]; at 1.2 µM 0% | [13]; at 3.7 µM 6% | [13]; at 11.0 µM 10% | [13]; at 33.0 µM 24% | [13]; at 100.0 µM 42% | [14]; [17] -86% | [14]; [18] 42% | [14]; at 50.0 µM 64.3% | [15]; at 1.2 µM 3% | [15]; at 3.7 µM 7% | [15]; at 11.0 µM 15% | [15]; at 33.0 µM 26% | [15]; at 100.0 µM 31%

CC1=C(C)Cc2c(O)ccc(O)c2C1
inactive: [1]; at 1.2 µM 1% | [1]; at 3.7 µM 12% | [1]; at 11.0 µM 25% | [1]; at 33.0 µM 20% | [1]; at 100.0 µM 61% | [2]; at 1.2 µM -1% | [2]; at 3.7 µM -3% | [2]; at 11.0 µM -3% | [2]; at 33.0 µM -3% | [2]; at 100.0 µM -20% | [3]; at 1.2 µM 20% | [3]; at 3.7 µM 46% | [3]; at 11.0 µM 67% | [3]; at 33.0 µM 43% | [3]; at 100.0 µM 58% | [4]; at 1.2 µM -2% | [4]; at 3.7 µM 2% | [4]; at 11.0 µM 6% | [4]; at 33.0 µM -1% | [4]; at 100.0 µM 29% | [5]; at 1.2 µM 1% | [5]; at 3.7 µM 17% | [5]; [17] -9% | [5]; at 11.0 µM 38% | [5]; at 33.0 µM 33% | [6]; at 1.2 µM -3% | [6]; at 3.7 µM -3% | [6]; [17] 30% | [6]; at 11.0 µM -3% | [6]; at 33.0 µM -4% | [6]; at 50.0 µM 45.8% | [6]; at 100.0 µM 20% | [7]; at 1.2 µM 2% | [7]; at 3.7 µM 9% | [7]; at 11.0 µM 18% | [7]; at 33.0 µM 13% | [7]; at 100.0 µM 47% | [8]; [17] 5% | [8]; at 50.0 µM 33.8% | [10]; [17] 31% | [10]; at 50.0 µM 48.9% | [16]; at 1.2 µM -3% | [16]; at 3.7 µM -5% | [16]; at 11.0 µM -4% | [16]; at 33.0 µM 3% | [16]; at 100.0 µM 63% | [11]; at 1.2 µM -12% | [11]; at 3.7 µM -6% | [11]; at 11.0 µM -4% | [11]; at 33.0 µM 3% | [11]; at 100.0 µM -4% | [12]; at 1.2 µM -1% | [12]; at 3.7 µM 5% | [12]; at 11.0 µM 12% | [12]; at 33.0 µM 6% | [12]; at 100.0 µM 44% | [13]; at 1.2 µM -21% | [13]; at 3.7 µM -5% | [13]; at 11.0 µM -9% | [13]; at 33.0 µM 7% | [13]; at 100.0 µM 67% | [14]; [17] 52% | [15]; at 1.2 µM 0% | [15]; at 3.7 µM 10% | [15]; at 11.0 µM 18% | [15]; at 33.0 µM 14%
active: [5]; [18] 99% | [5]; at 50.0 µM 94.5% | [5]; at 100.0 µM 93% | [6]; [18] 99% | [8]; [18] 98% | [10]; [18] 98% | [16]; [17] 94% | [16]; [18] 99% | [16]; at 50.0 µM 83% | [14]; [18] 99% | [14]; at 50.0 µM 93.2% | [15]; at 100.0 µM 93%
